Measured values from paper PMC4336329 (PLoS ONE, 2015).
Out of some 310,000 compounds screened, about 14,000 (4.5%) showed an effect of 50% or more. The effect is printed as a negative number. This excerpt belongs to a sample that is enriched for strong results.
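Also: peak tail current of the secondary pulse compared with the same well before compound.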

The compounds below were run against human ether-à-go-go-related gene (hERG) potassium channel (human, UniProt Q12809) (assay: primary screen, population patch clamp on CHO cells stably expressing hERG; higher = less effect of the substance).
Chain of human ether-à-go-go-related gene (hERG) potassium channel (Q12809 whole entry, looked up): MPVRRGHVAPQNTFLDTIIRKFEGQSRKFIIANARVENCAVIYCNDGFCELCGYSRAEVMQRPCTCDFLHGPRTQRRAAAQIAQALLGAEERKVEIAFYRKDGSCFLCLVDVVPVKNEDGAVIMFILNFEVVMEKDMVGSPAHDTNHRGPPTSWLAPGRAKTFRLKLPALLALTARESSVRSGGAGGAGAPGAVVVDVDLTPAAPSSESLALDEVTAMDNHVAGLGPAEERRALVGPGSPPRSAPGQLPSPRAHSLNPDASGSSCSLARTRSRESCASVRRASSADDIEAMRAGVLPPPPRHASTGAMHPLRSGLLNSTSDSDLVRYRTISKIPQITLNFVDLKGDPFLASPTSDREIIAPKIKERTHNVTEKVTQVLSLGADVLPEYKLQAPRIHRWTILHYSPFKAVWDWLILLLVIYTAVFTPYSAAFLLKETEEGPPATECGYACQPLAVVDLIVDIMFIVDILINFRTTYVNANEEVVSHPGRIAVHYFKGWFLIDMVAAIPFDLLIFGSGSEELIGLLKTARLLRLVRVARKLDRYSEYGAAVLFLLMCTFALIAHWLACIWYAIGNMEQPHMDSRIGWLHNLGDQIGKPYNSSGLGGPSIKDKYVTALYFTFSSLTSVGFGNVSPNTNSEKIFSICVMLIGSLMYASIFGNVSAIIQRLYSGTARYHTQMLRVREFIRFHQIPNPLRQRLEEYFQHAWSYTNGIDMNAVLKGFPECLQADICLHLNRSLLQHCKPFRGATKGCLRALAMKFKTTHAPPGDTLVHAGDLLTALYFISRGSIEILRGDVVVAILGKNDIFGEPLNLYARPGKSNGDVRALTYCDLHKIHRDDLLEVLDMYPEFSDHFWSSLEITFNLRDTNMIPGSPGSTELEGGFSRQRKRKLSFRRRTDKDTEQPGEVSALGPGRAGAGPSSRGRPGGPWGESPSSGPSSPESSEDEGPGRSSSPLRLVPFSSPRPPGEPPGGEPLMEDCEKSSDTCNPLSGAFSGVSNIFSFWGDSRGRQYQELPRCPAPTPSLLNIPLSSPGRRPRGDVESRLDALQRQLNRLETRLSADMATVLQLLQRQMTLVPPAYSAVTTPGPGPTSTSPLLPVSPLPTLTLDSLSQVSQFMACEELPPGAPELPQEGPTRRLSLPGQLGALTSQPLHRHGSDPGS
For `Cc1[nH]c2ccccc2c1Cc1nnc(SCC(=O)NCc2ccco2)o1`, the “hERG current change (%, negative = inhibition) at 10uM” value was 4.19%.
`O=C(COc1ccc([N+](=O)[O-])cc1)N(C1CCCCC1)C1CCS(=O)(=O)C1` (stereo not shown) was tested, and the “hERG current change (%, negative = inhibition) at 10uM” value was -37%.
For `Cc1cccc(C)c1OCC(O)CN1CCN(c2ccccn2)CC1` (stereo not shown), the “hERG current change (%, negative = inhibition) at 10uM” value was -35.5%.
With `COc1cc2c(cc1OC)CN(C(=O)/C=C/c1ccc([N+](=O)[O-])cc1)CC2` the “hERG current change (%, negative = inhibition) at 10uM” value was -55.1%.
For `CCN(CC)CCCOc1ccc(Cl)c(Cl)c1`, the “hERG current change (%, negative = inhibition) at 10uM” value was -60.5%.
In the case of `Cc1cc(C)n(Cc2ccc(Cl)cc2Cl)c(=O)c1S(=O)(=O)c1ccccc1`, the “hERG current change (%, negative = inhibition) at 10uM” value is reported as 14.7%.
In the case of `O=[N+]([O-])c1cccc(OCC(O)CN2CCN(S(=O)(=O)c3cc(Cl)ccc3Cl)CC2)c1` (stereo not shown), the “hERG current change (%, negative = inhibition) at 10uM” value is reported as -31.3%.
`COCCCN1C(=O)c2ccccc2C1C(=O)NC1CCCCCC1` (stereo not shown) was tested, and the “hERG current change (%, negative = inhibition) at 10uM” value was -2.83%.
For `COc1cccc(CC2(CO)CCCN(Cc3cn[nH]c3-c3cc(C)ccc3C)C2)c1` (stereo not shown), the “hERG current change (%, negative = inhibition) at 10uM” value was -59.2%.
For `COc1cccc(C(=O)NCC2CCCN2S(=O)(=O)c2ccccc2)c1` (stereo not shown), the “hERG current change (%, negative = inhibition) at 10uM” value was 2.72%.
For `CNC(=O)CSc1nc2nn(-c3ccccc3)c(=O)c-2c2n1CCCCC2`, the “hERG current change (%, negative = inhibition) at 10uM” value was -37.2%.
With `CCCCNC(=O)/C(=C\c1ccc([N+](=O)[O-])o1)NC(=O)c1ccccc1` the “hERG current change (%, negative = inhibition) at 10uM” value was -39.8%.
In the case of `O=C(Cn1ncc2c3ccccc3n(Cc3ccc(F)cc3)c2c1=O)N1CCN(c2ncccn2)CC1`, the “hERG current change (%, negative = inhibition) at 10uM” value is reported as -16.2%.
With `Nc1ccc(C(=O)N2CCN(S(=O)(=O)c3ccc(Br)cc3)CC2)cc1[N+](=O)[O-]` the “hERG current change (%, negative = inhibition) at 10uM” value was -26.9%.
For `COc1ccccc1C(=O)Nc1ccnn1C1CCN(C(=O)c2ccoc2)CC1`, the “hERG current change (%, negative = inhibition) at 10uM” value was -47.4%.
`CCc1ccc(NC(=S)NCC2CCCN2CC)cc1` (stereo not shown) was tested, and the “hERG current change (%, negative = inhibition) at 10uM” value was -32.2%.
`CC(=O)N1CCN(c2ccc([N+](=O)[O-])cc2C#N)CC1` was tested, and the “hERG current change (%, negative = inhibition) at 10uM” value was -88%.
For `COc1cc(C(=O)N2CCC(N3CCCCCC3)CC2)cc(OC)c1OC.O=C(O)C(=O)O`, the “hERG current change (%, negative = inhibition) at 10uM” value was -2.57%.
With `Cc1ccc(C(=O)c2coc3ccc(O)c(CN4CCN(C)CC4)c23)cc1` the “hERG current change (%, negative = inhibition) at 10uM” value was -51.2%.
`CN(CC(=O)Nc1ccccc1Br)C(=O)CCC1CCCC1` was tested, and the “hERG current change (%, negative = inhibition) at 10uM” value was 9.57%.
`CSc1ccccc1NC(=O)Cc1ccc(Br)cc1` was tested, and the “hERG current change (%, negative = inhibition) at 10uM” value was -10.2%.
`COc1ccccc1-c1cc(C(F)(F)F)nc(S(=O)(=O)CCCC(=O)N2CCOCC2)n1` was tested, and the “hERG current change (%, negative = inhibition) at 10uM” value was 2.47%.
In the case of `COc1ccc(/C(N)=N/OC(=O)c2ccc(OC)c([N+](=O)[O-])c2)cc1OC`, the “hERG current change (%, negative = inhibition) at 10uM” value is reported as -65%.
`CN(C)S(=O)(=O)N1CCC(Oc2ccc(C(=O)NCCc3cscn3)cc2)CC1` was tested, and the “hERG current change (%, negative = inhibition) at 10uM” value was 0.0832%.
For `O=C(Cc1ccc(Cl)c(Cl)c1)Nc1cccc2ncccc12`, the “hERG current change (%, negative = inhibition) at 10uM” value was 20.2%.
With `CC1CC(OCC(O)CN2CCOCC2)CC(C)(C)C1.Cl` (stereo not shown) the “hERG current change (%, negative = inhibition) at 10uM” value was 1.1%.
`CN1CCN(C(=O)C2=C[C@H](c3ccc(Br)cc3)C[C@H](OCCCCO)O2)CC1` was tested, and the “hERG current change (%, negative = inhibition) at 10uM” value was -47.7%.
For `Cc1ccc(NC(=O)C(=O)NCc2ccc(/C=N/NC(=O)c3c(C)nc4cc(C)ccn34)o2)cc1`, the “hERG current change (%, negative = inhibition) at 10uM” value was -64%.
In the case of `COC(=O)CCSc1cc([N+](=O)[O-])cc2c1c(C1OCCS1)nn2-c1ccccc1` (stereo not shown), the “hERG current change (%, negative = inhibition) at 10uM” value is reported as 3.61%.
For `O=C(CCCNC(=O)/C(=C\c1ccc(F)cc1)NC(=O)c1ccccc1)OCc1ccccc1`, the “hERG current change (%, negative = inhibition) at 10uM” value was -77.1%.
For `CC(C)(C)NC(=O)c1ccc2c3c(cccc13)CC2`, the “hERG current change (%, negative = inhibition) at 10uM” value was -51.4%.
`CCn1nc(NS(=O)(=O)c2ccccc2)c2cc3cccc(C)c3nc21` was tested, and the “hERG current change (%, negative = inhibition) at 10uM” value was 6.7%.
For `O=C(CCn1cccn1)Nc1ccc(-c2ccno2)cc1`, the “hERG current change (%, negative = inhibition) at 10uM” value was 14.4%.
`CCC(C)N1C(=S)SC(C)(C)C1N(O)C(=O)NC1CCCCC1` (stereo not shown) was tested, and the “hERG current change (%, negative = inhibition) at 10uM” value was 9.19%.
In the case of `O=C(CSc1nnc(-c2ccncc2)o1)Nc1ccccc1C(F)(F)F`, the “hERG current change (%, negative = inhibition) at 10uM” value is reported as -0.412%.
In the case of `CC(=O)NNC(=O)CCn1c2c(c3ccccc31)CCCC2`, the “hERG current change (%, negative = inhibition) at 10uM” value is reported as 9.01%.
In the case of `O=C(Nc1ccccc1C(=O)NCCCN1CCOCC1)c1ccccc1`, the “hERG current change (%, negative = inhibition) at 10uM” value is reported as 6.8%.
In the case of `COc1cc(/C=N\NC(=O)c2ccc(Cn3nc([N+](=O)[O-])c(Cl)c3C)o2)ccc1O`, the “hERG current change (%, negative = inhibition) at 10uM” value is reported as -70.4%.
For `O=C(CN1C(=O)/C(=C/c2cccc(Br)c2)SC1=S)NCCCN1CCOCC1`, the “hERG current change (%, negative = inhibition) at 10uM” value was 5.42%.
In the case of `Cc1ccc(-c2nc(CN(C)C(C3CC3)C3CC3)c(C)o2)cc1`, the “hERG current change (%, negative = inhibition) at 10uM” value is reported as -56.6%.
For `COc1ccc(C(=O)/C=C/Nc2ccc([N+](=O)[O-])cc2C)c(OC)c1`, the “hERG current change (%, negative = inhibition) at 10uM” value was 3.07%.
In the case of `Cc1ccc(NC(=S)NC(=O)/C=C/c2ccco2)c(O)c1`, the “hERG current change (%, negative = inhibition) at 10uM” value is reported as 2.91%.
With `CCOC(=O)C1CCN(C(C)C(=O)c2c[nH]c3ccccc23)CC1` (stereo not shown) the “hERG current change (%, negative = inhibition) at 10uM” value was -42.2%.
`CC(C)Cn1cnc2c(c1=N)C(c1ccccc1)C1=C(CC(C)(C)CC1=O)O2` (stereo not shown) was tested, and the “hERG current change (%, negative = inhibition) at 10uM” value was -38.8%.
In the case of `CCOc1ccc(Cc2nc(C)c(CC(=O)N3CCOCC3)c(=O)[nH]2)cc1`, the “hERG current change (%, negative = inhibition) at 10uM” value is reported as 8.37%.
With `COc1ccc(/C=N/NC(=O)C(C)n2nnc3ccccc32)cc1OC` (stereo not shown) the “hERG current change (%, negative = inhibition) at 10uM” value was 2.4%.
`COc1ccc2[nH]cc(C(=O)CN3CCN(C4CCCCC4)CC3)c2c1` was tested, and the “hERG current change (%, negative = inhibition) at 10uM” value was -54.8%.
`Cn1c(/C=C/c2ccc([N+](=O)[O-])o2)nc2ccccc2c1=O` was tested, and the “hERG current change (%, negative = inhibition) at 10uM” value was -24.2%.
With `O=C(/C=C/c1ccc(F)cc1)N1CCN(c2ncccn2)CC1` the “hERG current change (%, negative = inhibition) at 10uM” value was 12.1%.
`CCNc1nc(NCC)nc(SCCOC(=O)c2ccccc2)n1` was tested, and the “hERG current change (%, negative = inhibition) at 10uM” value was -39.4%.
With `COc1ccc(S(=O)(=O)N2CCN(CCC(=O)Nc3ccccc3F)CC2)cc1` the “hERG current change (%, negative = inhibition) at 10uM” value was -0.0172%.
With `Cc1cc(Br)c2nc3c(c(C(=O)O)c2c1)CCCCC3` the “hERG current change (%, negative = inhibition) at 10uM” value was 4.41%.
For `CN(CC(=O)Nc1ccc(Cl)c(Cl)c1)CC(=O)Nc1ccc2c(c1)OCO2`, the “hERG current change (%, negative = inhibition) at 10uM” value was -3.52%.
For `O=C(CCc1nc2ccccc2c(=O)[nH]1)Nc1nnc(SCc2ccc(F)cc2)s1`, the “hERG current change (%, negative = inhibition) at 10uM” value was 7.47%.
`Nc1nc2n(n1)C(c1c(F)cccc1Cl)CC(c1ccc(F)cc1)N2` (stereo not shown) was tested, and the “hERG current change (%, negative = inhibition) at 10uM” value was -62.4%.
`CCC(O)(CC)C(=O)N/N=C/c1cc(Br)cc(Br)c1O` was tested, and the “hERG current change (%, negative = inhibition) at 10uM” value was -1.02%.
For `CCNC(=O)CN(CCc1ccccc1)S(C)(=O)=O`, the “hERG current change (%, negative = inhibition) at 10uM” value was 17.8%.
For `Cc1nc(=S)c2c([nH]1)-c1ccccc1CC21CCCCC1`, the “hERG current change (%, negative = inhibition) at 10uM” value was 10.8%.
